# Results filed as inconclusive are left out. Values without a mark were called inactive. Unless noted, calls come from the whole dose curve; as a rule, active = well fitted cell-killing curve with a large enough effect in the repeat runs; inconclusive = weak or mixed curves; inactive = no such curve, though single readings can be large or run the other way.
# Test system: not listed separately
# Assay: qHTS assay to identify small molecule agonists of the peroxisome proliferator-activated receptor delta (PPARd) signaling pathway - cell viability counter screen (AID 743211); note: nearly all actives have a fitted effect of over 55% in size
# Settings: PPARd-bla HEK293H viability, CellTiter-Glo luminescence, 17 h; series mostly up to 62.6 µM; activity change, negative = cytotoxicity: at the top concentration
# Method in brief: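 PPARd-bla HEK293H cells (3000/well) were pre-incubated 5 h at 37 C, then exposed to compound for 17 h at 37 C. After 2 h with LiveBLAzer substrate, CellTiter-Glo was added to the same wells; luminescence read after 30 min at room temperature.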
# % is set by controls: 0 for no effect and ±100 for the full control effect.
row,Structure (SMILES),"activity change, negative = cytotoxicity"
1,OCCN1CCN(CCO)CC1,0.867% [at 81.1 µM]
2,CCCCN1C[C@H](O)[C@@H](O)[C@H](O)[C@H]1CO,14.2%
3,O=CCCc1ccccc1,7.3%
4,CCN[C@H]1CN(CCCOC)S(=O)(=O)c2sc(S(N)(=O)=O)cc21,9.57%
5,C=Cc1ccccc1,0.504%
6,COc1cc(Cl)ccc1Cl,6.96% [at 81.1 µM]
7,Cc1ccsc1C(=CCCN1CCC[C@@H](C(=O)O)C1)c1sccc1C,1.24%
8,N#CSCC(=O)O,4.45%
9,CC1(C)C(=O)N(Cl)C(=O)N1Br,3.78%
10,CC(C)Nc1nc(N)nc(Cl)n1,-0.374%
11,CC(C)S,3.89% [at 81.1 µM]
12,COc1cc(C)ccc1C(C)C,8.98%
13,CCC1(C)NC(=O)NC1=O (stereo unspecified),-1.27%
14,C=C(C)C(=O)OCCOP(=O)(O)O,3.6% [at 81.1 µM]

# Target: Peroxisome proliferator-activated receptor delta (Homo sapiens) (UniProt Q03181)
# Assay: qHTS assay to identify small molecule agonists of the peroxisome proliferator-activated receptor delta (PPARd) signaling pathway (AID 743212; calls by dose curve;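 note: HEK293H cells with PPARd UAS beta-lactamase reporter GeneBLAzer system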)
# Settings: HEK293H PPARd-UAS-bla, beta-lactamase FRET ratio, 17 h; series mostly up to 62.6 µM; activation: at the top concentration
# Method in brief: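 GeneBLAzer UAS-bla HEK293H cells carrying a PPARδ construct were exposed to compounds at 37 °C. Beta-lactamase activity was read by FRET fluorescence after 2 h at room temperature with LiveBLAzer B/G substrate.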
# Sequence of Peroxisome proliferator-activated receptor delta (Homo sapiens) (Q03181 whole entry, looked up): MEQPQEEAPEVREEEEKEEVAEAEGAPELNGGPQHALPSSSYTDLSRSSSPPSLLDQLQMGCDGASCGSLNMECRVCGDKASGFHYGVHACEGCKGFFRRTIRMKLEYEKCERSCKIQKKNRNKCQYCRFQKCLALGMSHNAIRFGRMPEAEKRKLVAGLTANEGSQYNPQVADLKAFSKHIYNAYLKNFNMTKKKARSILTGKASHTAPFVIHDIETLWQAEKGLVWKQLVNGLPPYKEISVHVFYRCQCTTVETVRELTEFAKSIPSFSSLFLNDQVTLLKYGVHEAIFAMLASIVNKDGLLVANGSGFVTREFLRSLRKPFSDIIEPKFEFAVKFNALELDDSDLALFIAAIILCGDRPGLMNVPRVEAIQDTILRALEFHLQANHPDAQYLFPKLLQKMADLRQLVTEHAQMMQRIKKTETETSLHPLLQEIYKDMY
row,Structure (SMILES),activation
1,O=C(CCCl)NCc1ccccc1,-3.64%
2,Nc1cccc(S(=O)(=O)O)c1,0.0368%
3,CCOC(=O)c1ccccc1O,3.62%
4,CCCOCCC,-5.92%
5,CC1(C)S[C@@H]2[C@H](NC(=O)C(C(=O)O)c3ccccc3)C(=O)N2[C@H]1C(=O)O (stereo partly specified),4.5%
6,Cc1cc(NS(=O)(=O)c2ccc(N)cc2)nc(C)n1,-1.63%
7,Cc1ccc(C)c(N)c1,0.0411%
8,Cc1cc(S(=O)(=O)O)c(N)cc1Cl,-0.239% [at 81.1 µM]
9,Cc1nnc(SCC2=C(C(=O)O)N3C(=O)[C@@H](NC(=O)Cn4cnnn4)[C@H]3SC2)s1,2.49%
10,CC(C)(C)C1CCCCC1=O (stereo unspecified),-3.73%
11,CCCC(CCC)(C(=O)OCC)C(=O)OCC,2.96%
12,CC(CNC1CCCCC1)OC(=O)c1ccccc1 (stereo unspecified),-0.021%
13,CCOc1ccc(OCC)c(Cl)c1,4.71%
14,O=C(O)[C@@H]1CSCN1,1.46%
15,CC1=C(O)C(=O)OC1C (stereo unspecified),-0.131%
16,O=S(=O)(O)C(F)(F)F,-1.87%
17,CN1CCN(c2c(F)cc3c(=O)c(C(=O)O)cn(CCF)c3c2F)CC1,3.79%
18,O=C(O)c1cccc(Cl)c1Cl,7.29%

row,Structure (SMILES),activation
1,Cc1ccc([N+](=O)[O-])cc1Cl,-2.65% [at 81.1 µM]
2,NCCCN1CCN(CCCN)CC1,2.54%
3,FC(F)(F)c1ccccc1,0.673%
4,COC(=O)N[C@H](C(=O)N[C@@H](Cc1ccccc1)[C@@H](O)CN(Cc1ccc(-c2ccccn2)cc1)NC(=O)[C@@H](NC(=O)OC)C(C)(C)C)C(C)(C)C,-5.33%
5,OCCN1CCN(CCO)CC1,1.19% [at 81.1 µM]
6,CCCCN1C[C@H](O)[C@@H](O)[C@H](O)[C@H]1CO,2.01%
7,O=CCCc1ccccc1,1.29%
8,CCN[C@H]1CN(CCCOC)S(=O)(=O)c2sc(S(N)(=O)=O)cc21,1.66%
9,C=Cc1ccccc1,-4.22%
10,COc1cc(Cl)ccc1Cl,-1.11% [at 81.1 µM]
11,Cc1ccsc1C(=CCCN1CCC[C@@H](C(=O)O)C1)c1sccc1C,-0.37%
12,N#CSCC(=O)O,0.966%
13,CC1(C)C(=O)N(Cl)C(=O)N1Br,4.47%
14,CC(C)Nc1nc(N)nc(Cl)n1,-3.4%
15,CC(C)S,-0.956% [at 81.1 µM]
16,COc1cc(C)ccc1C(C)C,3.7%
17,CCC1(C)NC(=O)NC1=O (stereo unspecified),3.17%
18,C=C(C)C(=O)OCCOP(=O)(O)O,-1.05% [at 81.1 µM]

# Test system: not listed separately
# Assay: qHTS assay to identify small molecule antagonists of the peroxisome proliferator-activated receptor delta (PPARd) signaling pathway - cell viability counter screen (AID 743213); note: nearly all actives have a fitted effect of over 50% in size
# Settings: PPARd-bla HEK293H viability, CellTiter-Glo luminescence, 17 h; series mostly up to 62 µM; viability change, negative = cytotoxic: at the top concentration
# Method in brief: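 HEK293H cells with the PPARd UAS-bla reporter, co-treated 17 h at 37 C with compounds and L165041 (300 nM final), were lysed with CellTiter-Glo. Luminescence indicated viable cell content.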
row,Structure (SMILES),"viability change, negative = cytotoxic"
1,O=C(CCCl)NCc1ccccc1,-1.54%
2,O=C(O[C@@H](C(=O)O)[C@@H](OC(=O)c1ccccc1)C(=O)O)c1ccccc1,1.25% [at 80.4 µM]
3,Nc1cccc(S(=O)(=O)O)c1,1.97%
4,CCOC(=O)c1ccccc1O,-6.45%
5,CCCOCCC,22.8%
6,CC1(C)S[C@@H]2[C@H](NC(=O)C(C(=O)O)c3ccccc3)C(=O)N2[C@H]1C(=O)O (stereo partly specified),0.681%
7,Cc1cc(NS(=O)(=O)c2ccc(N)cc2)nc(C)n1,7.5%
8,Cc1ccc(C)c(N)c1,-14.8%
9,Cc1cc(S(=O)(=O)O)c(N)cc1Cl,0.385% [at 80.4 µM]
10,Cc1nnc(SCC2=C(C(=O)O)N3C(=O)[C@@H](NC(=O)Cn4cnnn4)[C@H]3SC2)s1,-5.29%
11,CC(C)(C)C1CCCCC1=O (stereo unspecified),5.06%
12,CCCC(CCC)(C(=O)OCC)C(=O)OCC,22.1%
13,CC(CNC1CCCCC1)OC(=O)c1ccccc1 (stereo unspecified),1.89%
14,CCOc1ccc(OCC)c(Cl)c1,24.2%
15,O=C(O)[C@@H]1CSCN1,12.7%
16,CC1=C(O)C(=O)OC1C (stereo unspecified),9.87%
17,Cc1ncc(CO)c(CN)c1O,18%
18,O=S(=O)(O)C(F)(F)F,-7.15%

row,Structure (SMILES),"viability change, negative = cytotoxic"
1,CN1CCN(c2c(F)cc3c(=O)c(C(=O)O)cn(CCF)c3c2F)CC1,4.61%
2,Cc1ccc([N+](=O)[O-])cc1Cl,-24.2% [at 80.4 µM]
3,NCCCN1CCN(CCCN)CC1,-1.28%
4,FC(F)(F)c1ccccc1,1.41%
5,COC(=O)N[C@H](C(=O)N[C@@H](Cc1ccccc1)[C@@H](O)CN(Cc1ccc(-c2ccccn2)cc1)NC(=O)[C@@H](NC(=O)OC)C(C)(C)C)C(C)(C)C,7.65%
6,OCCN1CCN(CCO)CC1,3.76% [at 80.4 µM]
7,CCCCN1C[C@H](O)[C@@H](O)[C@H](O)[C@H]1CO,14.2%
8,O=CCCc1ccccc1,18.5%
9,CCN[C@H]1CN(CCCOC)S(=O)(=O)c2sc(S(N)(=O)=O)cc21,16.5%
10,C=Cc1ccccc1,4.36%
11,Cc1ccsc1C(=CCCN1CCC[C@@H](C(=O)O)C1)c1sccc1C,-4.81%
12,N#CSCC(=O)O,-1.81%
13,CC1(C)C(=O)N(Cl)C(=O)N1Br,-1.55%
14,CC(C)Nc1nc(N)nc(Cl)n1,7.12%
15,CC(C)S,-16.6% [at 80.4 µM]
16,COc1cc(C)ccc1C(C)C,4.95%
17,CCC1(C)NC(=O)NC1=O (stereo unspecified),-3.63%
18,C=C(C)C(=O)OCCOP(=O)(O)O,-1.94% [at 80.4 µM]

# Reference: PubChem BioAssay (Tox21)
